Results filed as inconclusive are left out. Calls of active or inactive are those of the source. Calls follow the shape of the dose curve; as a rule, active = well fitted cell-killing curve with a large enough effect in the repeat runs; inconclusive = weak or mixed curves, or effect the other way; inactive = flat fitted curve, though single readings scatter.
% is scaled to controls: 0 for no effect and ±100 for the full control effect; potency is read from the fitted curve at half-maximal effect.

A short description of this assay: cAMP Responsive Elements (CRE) small molecule agonists, cell-based qHTS assay: qHTS cell viability counter screen (AID 2060914). Also: nearly all actives have a fitted effect of over 50% in size. To be noted: CRE-bla HEK293T viability, CellTiter-Glo luminescence, 5 h; series mostly up to 92.4 µM; activity change, negative = cytotoxicity: at the top concentration. In a few lines: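 In the same wells as the reporter read, viability of CRE-bla HEK 293T cells was quantified by CellTiter-Glo luminescence after a 3 h compound exposure.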
For the molecule `COc1ccccc1OCCNCC(O)COc1cccc2[nH]c3ccccc3c12` (stereo not given), the “activity change, negative = cytotoxicity” value was -4.08% [at 42.5 µM] (inactive).
Regarding `O=C(Nc1ccccc1SSc1ccccc1NC(=O)c1ccccc1)c1ccccc1`, the Potency entry was “inactive”.
As to `CC(C)c1ccc2c(c1)CC[C@H]1[C@](C)(CN)CCC[C@]21C`, the “activity change, negative = cytotoxicity” value was -12.6% (inactive).
Same read-out and setting: in the case of `NNC(=O)CP(=O)(c1ccccc1)c1ccccc1` it was 10% [at 42.5 µM] (inactive).
For the molecule `CC(CCl)OC(C)CCl` (stereo not given), the “activity change, negative = cytotoxicity” value was 6.52% (inactive).
As to `O=C(Oc1ccccc1)c1ccccc1O`, the Potency entry is “inactive”.
`Nc1ccncc1N`: the “activity change, negative = cytotoxicity” value is 3.31% [at 42.5 µM] (inactive).
Take `C=C(C)C(=O)OCCOCCOCCOC(=O)C(=C)C`: the Potency result was “inactive”.
Take `CCCCCCCCCCOC(C)=O`: the “activity change, negative = cytotoxicity” value was 5.73% (inactive).
For the molecule `O=[N+]([O-])c1cc(C2CCCCC2)c(O)c([N+](=O)[O-])c1`, the “activity change, negative = cytotoxicity” value is -26.8% (inactive).
Take `C#C[C@]1(OC(C)=O)CC[C@H]2[C@@H]3CCC4=C[C@@H](OC(C)=O)CC[C@@H]4[C@H]3CC[C@@]21C`: the “activity change, negative = cytotoxicity” value was -22.7% [at 42.5 µM] (inactive).
Regarding `Cc1ccc(N(C)C)cc1`, the Potency result was “inactive”.
As for `Cc1cc(CCCOc2c(C)cc(-c3noc(C(F)(F)F)n3)cc2C)on1`, the “activity change, negative = cytotoxicity” value was -25.6% [at 42.5 µM] (inactive).
Consider `O=C(O)c1cc(O)c2c(c1)C(=O)c1cccc(O)c1C2=O`, for which the “activity change, negative = cytotoxicity” value was 0.496% (inactive).
Turning to `Cc1ccc(N(CC2=NCCN2)c2cccc(O)c2)cc1`, the “activity change, negative = cytotoxicity” value was 5.09% [at 42.5 µM] (inactive).
`CSc1nc(NC2CC2)nc(NC(C)(C)C)n1`: the “activity change, negative = cytotoxicity” value was -17.5% (inactive).
As to `C[N+](C)(C)CCOC(N)=O`, the “activity change, negative = cytotoxicity” value is 1.09% [at 42.5 µM] (inactive).
As to `CCC(CC)C(=O)O`, the “activity change, negative = cytotoxicity” value is 6.12% (inactive).
Consider `O=C(O)c1ccc2c(c1)nc(C(=O)NC1CCN(C3CC3)CC1)n2Cc1cc(-c2ccc(Cl)s2)on1`, for which the activity change, negative = cytotoxicity is -9.02% [at 18.9 µM] (inactive).
As for `O=C(O)c1ccccc1C(c1ccc(O)cc1)c1ccc(O)cc1`, the Potency entry was “inactive”.
On to `OC[C@H]1O[C@@H]2O[C@H]3[C@H](O)[C@@H](O)[C@@H](O[C@H]4[C@H](O)[C@@H](O)[C@@H](O[C@H]5[C@H](O)[C@@H](O)[C@@H](O[C@H]6[C@H](O)[C@@H](O)[C@@H](O[C@H]7[C@H](O)[C@@H](O)[C@@H](O[C@H]8[C@H](O)[C@@H](O)[C@@H](O[C@H]9[C@H](O)[C@@H](O)[C@@H](O[C@H]1[C@H](O)[C@H]2O)O[C@@H]9CO)O[C@@H]8CO)O[C@@H]7CO)O[C@@H]6CO)O[C@@H]5CO)O[C@@H]4CO)O[C@@H]3CO`, for which the “activity change, negative = cytotoxicity” value is -0.524% [at 42.5 µM] (inactive).
`CCN(CCN)c1cccc(C)c1`: the Potency result was “inactive”.
With `C=C[C@H]1CN2CC[C@H]1C[C@H]2[C@H](O)c1ccnc2ccc(OC)cc12`, the Potency entry was “inactive”.
`CCCCCCCCCCCCCOS(=O)(=O)O`: the “activity change, negative = cytotoxicity” value was -22.9% (inactive).
Turning to `CNc1ccc([N+](=O)[O-])cc1`, the “activity change, negative = cytotoxicity” value is -3.42% (inactive).
On to `O=C(O)CCCCC(=O)O`, for which the Potency result is “inactive”.
In the case of `O=CCCCC=O`, the Potency entry was “inactive”.
Consider `CC(NCCC(c1ccccc1)c1ccccc1)c1ccccc1` (stereo not given), for which the “activity change, negative = cytotoxicity” value was -16.2% [at 42.5 µM] (inactive).
Regarding `CCN(CC)CC(=O)Nc1c(C)cccc1C(=O)OC`, the “activity change, negative = cytotoxicity” value is 0.646% [at 42.5 µM] (inactive).
On the same count and under the same terms, in the case of `C=CC(=O)OCCOC(=O)CCC(=O)O` it was 0.827% (inactive); in that of `OC[C@@H](O)[C@@H](O)CO`, 18.6% (inactive).
Turning to `CCCCCCCC[Si](OCC)(OCC)OCC`, the “activity change, negative = cytotoxicity” value was 10.5% (inactive).
As to `CN(C)CCCCCCN(C)C`, the “activity change, negative = cytotoxicity” value was 4.59% (inactive).
For `Fc1ccc(Br)cc1`, the Potency result is “inactive”.
`Cc1c(C2(c3cc(Br)c(O)c(Br)c3C)OS(=O)(=O)c3ccccc32)cc(Br)c(O)c1Br`: the Potency was 52.9 µM (active).
With `CCCCCCc1ccc(-c2ccc(C#N)cc2)cc1`, the “activity change, negative = cytotoxicity” value was -11.3% (inactive).
Same read-out and setting: in the case of `C[C@@H](O)[C@H]1C(=O)N2C(C(=O)O)=C(S[C@@H]3CN[C@H](CNS(N)(=O)=O)C3)[C@H](C)[C@H]12` it was -0.905% [at 42.5 µM] (inactive); in that of `CCCCC(CC)CN` (stereo not given), -10.5% (inactive).
Regarding `O=C(Oc1cccc2cccnc12)c1ccccc1`, the “activity change, negative = cytotoxicity” value was 8.23% [at 42.5 µM] (inactive).
On the same count and under the same terms, in the case of `O=C(O)CN(CCOCCOCCN(CC(=O)O)CC(=O)O)CC(=O)O` it was -3.94% [at 0.349 µM] (inactive).

The values are drawn from PubChem BioAssay (Tox21).
